# Records with an inconclusive call do not appear. Active and inactive are the calls of the source. Calls follow the shape of the dose curve; as a rule, active = well fitted cell-killing curve with a large enough effect; inconclusive = small, poorly fitted or top-dose-only effect, or effect the other way; inactive = no such curve, though single readings can be large or run the other way.
# Experiment: Quantitative High-Throughput drug screen in 47 multiple myeloma cell lines against the NCATS MIPE library collection: KMM1_JCRB cell viability assay (AID 1918960); also: nearly all actives have a fitted effect of over 30% in size
# Details: KMM1 myeloma viability, CellTiter-Glo ATP luminescence, 48 h; series mostly up to 45.8 µM; viability (% of DMSO): at the top concentration
# From the text: PI: Beverly A. Mock Ph.D.
# Laboratory of Cancer Biology and Genetics,
# Center for Cancer Research, National Cancer Institute,
# National Institute of Health, Bethesda, Maryland
# Drug resistance and disease progression are common in multiple myeloma (MM) patients, underscoring the need for new therapeutic combinations. […] We hypothesized that effective combinations would reduce MYC expression and enhance p16 activity. […] These preclinical data identify potentially useful drug combinations for evaluation in drug-resistant MM and reveal potential mechanisms of combined drug sensitivity.
# Described herein is the primary MIPE qHTS used to cherrypick compounds. Validated compounds were then further tested for potential synergistic activiy.
# [1] Peat TJ, Gaikwad SM, Dubois W, Gyabaah-Kessie N, Zhang S, Gorjifard S, Phyo Z, Andres M, Hughitt VK, Simpson RM, Miller MA, Girvin AT, Taylor A, Williams D, D'Antonio N, Zhang Y, Rajagopalan A, Flietner E, Wilson K, Zhang X, Shinn P, Klumpp-Thomas C, McKnight C, Itkin Z, Chen L, Kazandijian D, Zhang J, Michalowski AM, Simmons JK, Keats J, Thomas CJ, Mock BA. Drug combinations identified by high-throughput screening promote cell cycle transition and upregulate Smad pathways in myeloma. Cancer Lett. 2023 Aug 1;568:216284. doi: 10.1016/j.canlet.2023.216284. Epub 2023 Jun 24. PMID: 37356470; PMCID: PMC10408729.
# SEQUENCE No. (e.g., 1, 2, 3, etc.); […] (e.g., Cells, Incubation, Reagent, etc.); VALUE and DESCRIPTION.
# 1; Cells; 5 uL; white, solid bottom 1536-well Greiner assay plate.
# 2; Compounds; 23 nL; Kalypsis pin tool (Wako USA) equipped with a 1536-well pin head to transfer to the assay plates.
# 3; Incubation; 48 hours; 37C incubation.
# 4; Reagent;5uL; CellTiter Glo (Promega).
# 5; Detector; 425V; Luminescence; Viewlux PerkinElmer.
# NOTES (numbers refer to Sequence numbers above)
# 1. The cell-based screening methods employed in this study were like those previously published. Briefly, the corresponding myeloma cell lines were screened in 1,536-well plates with 500 cells, 5-uL per well for inhibition of cell viability (assessed by measuring ATP levels with CellTiterGlo).
# 2. NCATS MIPE 4.0 library of approved and investigational drugs were added using the Kalypsis pin tool. Wells treated with DMSO only for 100% viability and media only cells for 0% viability were used as controls.
# 3. The assay plates were covered and incubated for 48 hours in a 37C, 5% CO2 incubator with controlled humidity.
# 4. After 48 hours, CellTilter-GloTM luminescent substrate mix (Promega) reagent was added to the assay plate and plates we incubated for 5 min at room temperature.
# 5. Signal was measured as median relative luminescence units on a ViewLux (PerkinElmer) multiplate reader.
# [1] Heske CM, Davis MI, Baumgart JT, Wilson K, Gormally MV, Chen L, Zhang X, Ceribelli M, Duveau DY, Guha R, Ferrer M, Arnaldez FI, Ji J, Tran HL, Zhang Y, Mendoza A, Helman LJ, Thomas CJ. Matrix Screen Identifies Synergistic Combination of PARP Inhibitors and Nicotinamide Phosphoribosyltransferase (NAMPT) Inhibitors in Ewing Sarcoma. Clin Cancer Res. 2017 Dec 1;23(23):7301-7311. doi: 10.1158/1078-0432.CCR-17-1121. Epub 2017 Sep 12. PMID: 28899971; PMCID: PMC6636827.
# Potency is read from the fitted curve at half-maximal effect.
Structure (SMILES),viability (% of DMSO),Potency
C[C@@H]1CC[C@H]2[C@@H](C)C(=O)O[C@@H]3O[C@@]4(C)CC[C@H]1[C@]32OO4,107% (inactive),–
CC(O)=C(C#N)C(=O)Nc1cc(Br)ccc1Br,122% (inactive),–
CC(C)(C)c1cc(C=C(C#N)C#N)cc(Br)c1O,–,18700 nM (active)
CN[C@@H]1Cc2cccc3[nH]c(=O)n(c23)C1,95.4% (inactive),–
CC(=Cc1csc(C)n1)[C@@H]1C[C@H]2O[C@@H]2CCC[C@H](C)[C@@H](O)[C@@H](C)C(=O)C(C)(C)[C@@H](O)CC(=O)O1,–,1 nM (active)
CCN1CCN(C(=O)Cc2ccc(Nc3ncc(F)c(Nc4ccc(C(=O)Nc5ccccc5Cl)cc4)n3)cc2)CC1,–,2640 nM (active)
O=C(Nc1ccncc1)C(=O)c1cn(Cc2ccc(Cl)cc2)c2ccccc12,–,18.7 nM (active)
Cc1ccccc1-n1c(Cn2cnc3c(N)ncnc32)nc2cccc(C)c2c1=O,–,372 nM (active)
CC(C)N[C@@H]1CCn2c(=O)[nH]c3cccc(c32)[C@@H]1O,–,743 nM (active)
CCCCCC[C@H]1C(=O)O[C@H](C)[C@H](NC(=O)c2cccc(NC=O)c2O)C(=O)O[C@@H](C)[C@@H]1OC(=O)CC(C)C,–,418 nM (active)
COc1ccc(N(C(=O)Oc2c(C)cccc2C)c2ccnc(Nc3ccc(N4CCN(C)CC4)cc3)n2)c(OC)c1,–,2960 nM (active)
CC(C)(C)[C@]1(O)C[C@@H]2OC(=O)C[C@@]23C(=O)O[C@@H]2OC(=O)[C@H](O)C213 (stereo not given in full),93.4% (inactive),–
CN1[C@H]2CC(O)C[C@H]1[C@H]1O[C@H]12 (stereo not given in full),102% (inactive),–
COc1ccc2c(c1)[C@]13CCCCC1C(C2)N(C)CC3 (stereo not given in full),74.6% (inactive),–
CSCC[C@@H](NC(=O)[C@@H](Cc1ccccc1)NC(=O)CNC(=O)CNC(=O)[C@@H](N)Cc1ccc(O)cc1)C(=O)O,129% (inactive),–
O=C(O)CNC(=O)c1c(O)c2ccccc2n(Cc2ccccc2)c1=O,107% (inactive),–
CCOC(=O)Nc1ccc(NCc2ccc(F)cc2)cc1N,–,6620 nM (active)
COCC1(CO)C(=O)C2CCN1CC2 (stereo not given),–,20900 nM (active)
CCCC[N+]1(C)[C@H]2CC(OC(=O)[C@H](CO)c3ccccc3)C[C@H]1[C@H]1O[C@H]12 (stereo not given in full),98.9% (inactive),–
O=C(N[C@H]1CN2CCC1CC2)c1ccc(Cl)cc1,68.5% (inactive),–

Structure (SMILES),viability (% of DMSO),Potency
CC1=C(O)C(=O)C=C2C1=CC=C1[C@@]2(C)CC[C@@]2(C)[C@@H]3C[C@](C)(C(=O)O)CC[C@]3(C)CC[C@]12C,–,833 nM (active)
CCC(=O)OC1CCC2C3CCC4=CC(=O)CC[C@@]4(C)C3CC[C@]12C (stereo not given in full),100% (inactive),–
N=c1c2c(-c3ccccc3)c(-c3ccccc3)n(Cc3ccccc3)c2ncn1C1CCC(O)CC1 (stereo not given),–,662 nM (active)
C[C@]12CCC(=O)C(O)=C1CC[C@@H]1[C@H]3CCC(=O)[C@@]3(C)CC[C@@H]12,100% (inactive),–
c1ccc(CCCN2CCN(CCOC(c3ccccc3)c3ccccc3)CC2)cc1,76.6% (inactive),–
Cc1c(C(=O)Nc2cccc(C(F)(F)F)c2)cc(-c2ccccc2)n1CCCN1CCOCC1,–,14800 nM (active)
O=C(NCC1CCOCC1)c1cnc(Nc2ccc(Cl)cc2Cl)nc1C(F)(F)F,89.3% (inactive),–
NC1CC1c1ccccc1 (stereo not given),101% (inactive),–
O=S(=O)(F)Cc1ccccc1,99% (inactive),–
CCCN1CCO[C@@H]2c3cc(O)ccc3OC[C@@H]21,104% (inactive),–
C[C@]12CC[C@@H]3[C@@H](CCC4=CC(=O)CC[C@@H]43)[C@@H]1CC[C@@H]2OC(=O)CCc1ccccc1,107% (inactive),–
O=c1[nH]c2ccc(Cl)cc2c(N[C@@H]2CN3CCC2CC3)c1-c1nc2ccccc2[nH]1,–,46.9 nM (active)
CC[C@@H]1[C@@H](C)O[C@@](O)([C@@H](C)[C@H](O)[C@H](C)[C@H]2OC(=O)C=CC=C[C@@H](C)[C@@H]([C@@H](C)[C@@H](O)[C@H](C)[C@@]3(O)C[C@H](O[C@H]4C[C@H](O)[C@H](O)[C@H](C)O4)[C@H](CC)[C@@H](C)O3)OC(=O)C=CC=C[C@@H]2C)C[C@H]1O[C@H]1C[C@H](O)[C@H](O)[C@H](C)O1,–,469 nM (active)
Cc1ccccc1-n1c(Cn2ncc3c(N)ncnc32)nc2cccc(C)c2c1=O,–,372 nM (active)
CN(C)[C@@H]1C(=O)C(C(N)=O)=C(O)[C@@]2(O)C(=O)C3=C(O)c4c(O)cccc4[C@@](C)(O)[C@H]3[C@H](O)[C@@H]12,94.9% (inactive),–
CC(N[C@H]1C[C@H]1c1ccccc1)c1ccc2c(c1)OCCO2 (stereo not given in full),112% (inactive),–
CC[C@@]1(O)C(=O)OCc2c1cc1n(c2=O)Cc2cc3ccccc3nc2-1,–,105 nM (active)
O=S(=O)(CC1CS1)c1ccc(Oc2ccccc2)cc1 (stereo not given),–,5900 nM (active)
NC1=NC(=O)N2CC12 (stereo not given),–,11800 nM (active)
COc1ccc2c(c[n+](C)c3c4cc5c(cc4ccc23)OCO5)c1OC,–,5900 nM (active)
